# Screening results as filed in PubChem.
# This is a sample that favours compounds with a hit; in the whole collection about 1.1% have one here.
# MOR-DOR inv ag – inverse agonists of human mu-delta opioid receptor heterodimerization; actives 0.21% (n = 340,000); cell-based MOR-DOR heterodimer luminescence, inverse agonism; P35372+P41143; inhibition, % at 9.3 µM; in the data active = inhibition above about 22%, passing the limit was not always enough;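 also: 0% = cells with DMSO and 100% = wells without cells with DMSO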
# HTR5A inv ag – HTR5A inverse agonism, opioid heterodimer counter-screen; AID 504634; P47898; inhibition, % at 9.3 µM; actives 0.083% (n = 340,000); HTR5A cell line, luminescence; in the data active = inhibition mostly above about 23%, no sharp cut-off; inactive = mostly below about 18%;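 also: 0% = cells with DMSO and 100% = no-cell wells with DMSO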
# Target sequence (P47898 whole entry, looked up): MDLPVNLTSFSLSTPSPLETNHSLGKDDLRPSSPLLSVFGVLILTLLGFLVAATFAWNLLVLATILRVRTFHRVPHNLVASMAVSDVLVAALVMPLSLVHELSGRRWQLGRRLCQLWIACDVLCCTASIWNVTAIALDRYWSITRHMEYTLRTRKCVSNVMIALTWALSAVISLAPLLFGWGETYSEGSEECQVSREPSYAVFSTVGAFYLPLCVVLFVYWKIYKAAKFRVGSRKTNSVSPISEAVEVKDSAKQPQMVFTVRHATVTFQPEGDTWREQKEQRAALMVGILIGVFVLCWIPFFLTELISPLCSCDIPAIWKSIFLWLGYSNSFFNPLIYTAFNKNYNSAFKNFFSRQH
# MOR-DOR ag-1 – agonists of human mu-delta opioid receptor heterodimerization; P35372+P41143; cells, OPRM1-OPRD1 heterodimerization, luminescence; activation, % at 9.3 µM; actives 0.3% (n = 340,000);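 also: 0% = vehicle-treated cells and 100% = reference agonist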
# HTR5A ag ctr – HTR5A agonism, opioid heterodimer counter-screen; HTR5A agonist assay, luminescence, cell-based; actives 0.61% (n = 340,000); AID 504692; activation, % at 9.3 µM; in the data active = activation mostly above about 9.5%, no sharp cut-off; inactive = mostly below about 7.6%;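 also: 0% = cells with vehicle only and 100% = reference agonist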
# MOR-DOR ag-2 – promotes OPRM1-OPRD1 heterodimerization in HTR5A counter-screen | shares compounds with HTR5A ag ctr | U2OS counter-screen cells, complementation luminescence, 3 h | activation, % at 9.3 µM | actives 13% (n = 800) | AID 504913
# HTR5A ag conf – confirmation of human HTR5A agonists; shares compounds with HTR5A ag ctr; HTR5A agonist cell assay, luminescence; activation, % at 9.3 µM; actives 17% (n = 800); AID 504915; in the data active = activation above about 17%;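 also: 0% = cells with vehicle only and 100% = full reference agonist response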
# Active calls of the source: *; . = no result shown. Rule as the data show it, unless noted: active = activation above about 18%; inactive = the rest.
SMILES,MOR-DOR inv ag,HTR5A inv ag,MOR-DOR ag-1,HTR5A ag ctr,MOR-DOR ag-2,HTR5A ag conf
COc1ccc(S(=O)(=O)c2snnc2C)cc1,14,-25,-3,7,.,.
CC(C)Oc1ccc(C(=O)Nc2ccc(N3CCCC3)cc2)cc1,-12,3,2,17*,1,3
COc1ccccc1NC(=O)CN1CCN(c2ccccc2)CC1,11,10,-2,15*,2,1
CCOC(=O)c1ccc(NC(=S)NC2CCCC2)cc1,5,12,-1,15*,4,4
COc1ccc(NC(=O)Cc2nc3ccccc3[nH]2)cc1,-47,-35,8,28*,3,19*
COc1ccc(CN(C(=O)CSc2nnc(-c3c[nH]c4ccccc34)o2)c2ccc(F)cc2)cc1OC,-23,-44,4,16*,27*,1
CN(C)CCCN(C(=O)CCS(=O)(=O)c1ccccc1)c1nc2cc3c(cc2s1)OCO3,11,-8,-2,15*,4,-1
CNC(=O)c1ccsc1NC(=O)C1CCN(S(=O)(=O)c2cccs2)CC1,0,-12,0,2,.,.
COc1ccccc1NNC(=O)c1cc(C(C)(C)C)nn1Cc1ccccc1,19,-12,-4,7,.,.
CC(=O)N/C(=C\c1ccccc1)C(=O)OCC(=O)Nc1cc(S(=O)(=O)N(C)C)ccc1C,12,-3,-2,4,.,.
Cc1cccnc1NC(=O)c1ccc(C(=O)c2ccccc2)cc1,3,16,-1,-6,.,.
COc1ccc(CN2C3CCCC2CC(NC(=O)Nc2cccc(C)c2)C3)cc1 (configuration not stated),0,17,0,17*,1,7
Cc1ccc2sc(N(CCCN(C)C)C(=O)CCS(=O)(=O)c3ccccc3)nc2c1C,-21,-57,4,15*,7,10
CC1CCCN(CC(O)CN)C1 (configuration not stated),7,4,-1,-2,.,.
Cc1cccc(OCc2n(CC(=O)OC3CC(C)CCC3C(C)C)c3ccccc3[n+]2C)c1 (configuration not stated),-48,-49,9,17*,2,6
CCC(C)NS(=O)(=O)c1cc2c3c(c1)CCC(=O)N3CCC2 (configuration not stated),13,-22,-3,1,.,.
CCOc1ccc(C(=O)N2CCN(Cc3ccccc3)CC2)cc1OCC,0,-1,0,16*,4,-1
COC(=O)c1ccncc1C(=O)Nc1ccc(F)cc1,7,-3,-1,1,.,.
CCC(CC)C(=O)c1c[nH]c(C(=O)NCc2cccs2)c1,16,4,-3,3,.,.
COc1ccc(/C=N/NC(=O)c2ccc(COc3ccccc3Cl)o2)c(OC)c1C,-62,-38,12,22*,8,15
CCOc1ccc(S(=O)(=O)NN)cc1,17,-85,-3,14*,-2,0
O=[N+]([O-])c1ccc(N2CCN(c3ccccn3)CC2)c(Cl)c1,-23,-15,4,5,.,.
Clc1ccc(C(c2nnnn2C2CCCC2)N2CCN(Cc3ccncc3)CC2)cc1 (configuration not stated),4,-9,-1,1,.,.
O=c1[nH]c2ccccc2cc1-c1nnn(-c2ccccc2)n1,9,-38,-2,21*,59*,-2
COc1ccc(C2Nc3ccccc3C(=O)N2c2ccccc2)cc1COc1ccccn1 (configuration not stated),9,11,-2,5,.,.
SMILES,MOR-DOR inv ag,HTR5A inv ag,MOR-DOR ag-1,HTR5A ag ctr,MOR-DOR ag-2,HTR5A ag conf
COc1cccc(-c2sc3ccccc3c2-c2ccc(OCCN3CCCC3)cc2)c1,-53,-54,10,16*,2,19*
C=CCn1c(SCC(=O)Nc2ccccc2C)nc2sc(C)c(C)c2c1=O,-16,-20,3,1,.,.
O=S(=O)(/N=C(/Nc1cccc2ccccc12)c1ccc(F)cc1)c1ccccc1,-6,11,1,1,.,.
CC1(OC(=O)CCc2ccccc2)C(=O)C=C2C=C(c3ccc(C#N)cc3)N(CCc3c[nH]c4ccccc34)C=C2C1=O (configuration not stated),-39,-32,7,20*,5,6
CN(C)Cc1nc2ccccc2c(=O)n1Cc1nc(-c2cc3ccccc3o2)cs1,-41,-49,8,17*,6,5
CCCCOc1ccc(C(=O)N/C(=C\c2cccc([N+](=O)[O-])c2)C(=O)OC(C)C)cc1,-21,8,5,16*,1,2
COc1ccc(NC(=O)COc2cccc3c2OC(C)(C)C3)cc1OC,1,-67,0,26*,1,29*
Cc1cccc(NC(=S)N(CCN(C)C)C(C)c2cccnc2)c1 (configuration not stated),3,24,-1,-3,.,.
CCOC(=O)[C@@H]1[C@H]2COc3ccc(Br)cc3[C@@H]2N2C(=O)N(c3ccc(C(F)(F)F)cc3)C(=O)[C@@]12C,-9,-6,2,-1,.,.
COc1ccc(C)cc1NC(=O)CSc1nnc(-c2ccc(Br)cc2)o1,-9,-17,2,22*,2,2
CCN(C(=O)CSc1cccc[n+]1[O-])C1CCCCC1,21,6,-6,-2,.,.
CCN(CC)CCCNc1ccc(-c2nnc(-c3ccc(OCC(C)C)cc3)o2)cn1,-1,-49,0,18*,10,1
CC1CCCCC1NC(=O)CN(C)S(=O)(=O)c1cccc2cccnc12 (configuration not stated),3,10,-1,-4,.,.
CCN(CC)CCCN(Cc1cc2cc3c(cc2[nH]c1=O)OCO3)C(=S)NCCCN(C)C,4,12,-1,3,.,.
N=C1S/C(=C\c2ccc(O)cc2)C(=O)N1c1ccc(F)cc1,-40,-43,8,15*,7,10
O=C(CSc1ccc(-c2ccc(F)cc2)nn1)NCc1ccco1,-9,-50,2,19*,2,0
Cc1cc(C(=O)COC(=O)c2ccc(O)cc2O)c(C)n1-c1ccccc1,-47,12,12,9,.,.
Cc1ccc(OCC(=O)N(C)CC(=O)Nc2ccc(Cl)c(C(F)(F)F)c2)c([N+](=O)[O-])n1,-6,-37,2,15*,-3,-6
O=C(O)/C=C/C(=O)Nc1ccc(C2(c3ccc(NC(=O)/C=C/C(=O)O)cc3)c3ccccc3-c3ccccc32)cc1,-10,-100,2,26*,4,-1
CSc1nnc(-c2ccccc2Cl)n1N,4,14,-1,1,.,.
COc1cc(N=Nc2c(O)c3ccccc3[nH]c2=O)c(OC)cc1N=Nc1ccccc1,8,-22,-2,6,.,.
CC(=O)Nc1ccc(C2(c3ccc(NC(C)=O)cc3)C(=O)Nc3ccccc32)cc1,-32,-17,6,0,.,.
C=CCN1C(=O)C(CC(=O)Nc2ccc(OCCC)cc2)N(CCCN2CCN(Cc3ccccc3)CC2)C1=S (configuration not stated),-76,-73,16,17*,39*,-2
CC(C(=O)NC1C=CS(=O)(=O)C1)N1C(=O)/C(=C/c2cccc(Cl)c2)SC1=S (configuration not stated),1,-17,0,15*,38*,2
